# Assay outcomes (PubChem)
# FEN1 inh – qHTS Assay for the Inhibitors of Human Flap endonuclease 1 (FEN1); P39748; Recombinant FEN1 flap cleavage, fluorescence, 15 min; Potency, µM (highest dose often 114 µM), usual class: inhibitors; 0.35% of 390,000 active; AID 588795, 2011; further: nearly all actives have a fitted effect of over 65% in size
#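 With each library titrated from low to high concentration, compounds met 10 nM FEN1 for 15 min at room temperature before 50 nM substrate was added; readings at 0 and 15 min fed four-parameter Hill curve fits.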
# WRN inhibitor – qHTS for Inhibitors of WRN Helicase; Bifunctional 3'-5' exonuclease/ATP-dependent helicase WRN (Homo sapiens), Q14191; WRN helicase unwinding, fluorescent forked duplex, kinetic; Potency, µM (doses to about 114 µM), hits mostly inhibitors; 0.46% of 360,000 active; further: nearly all actives have a fitted effect of over 55% in size
#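 Fluorescence dequenching readout, ex 525 nm/em 598 nm, kinetic mode: forked duplex DNA (100 nM final) with adjacent fluorophore and quencher unwound by WRN (20 nM final) with 2 mM ATP. Compound preincubation 15 min, room temperature.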
# RECQ1 helicase – qHTS Assay for Inhibitors of RecQ-Like Dna Helicase 1 (RECQ1); RECQ1 DNA unwinding, red fluorescence kinetic read; AID 2549, 2010; 0.54% of 240,000 active; Potency, µM (titrated, usually from 57.3 µM), usual class: inhibitors; ATP-dependent DNA helicase Q1 (Homo sapiens), P46063; further: nearly all actives have a fitted effect of over 30% in size
#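 50 nM RECQ1T1 preincubated 15 min with compound in Tris pH 8.0 buffer with MgCl2, DTT, Tween-20 and 2.5 ug/ml poly(dI-dC); started with 200 nM TAMRA/BHQ-2 forked duplex and 2 mM ATP. Unwinding read as fluorescence (525/598 nm), two reads 2 h apart.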
# APE1 inh – qHTS Assay for Inhibitors of the Human Apurinic/apyrimidinic Endonuclease 1 (APE1); Potency, µM (highest dose often 65.8 µM), actives largely listed as inhibitors; recombinant APE1, TAMRA/BHQ-2 abasic DNA cleavage fluorescence; 0.35% of 350,000 active; DNA repair nuclease/redox regulator APEX1 (Homo sapiens), P27695; further: nearly all actives have a fitted effect of over 55% in size
#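 0.75 nM APE1 + cpd, 15 min RT; start w/ 50 nM TAMRA/BHQ-2 THF-abasic dsDNA; kinetic fluor 525/598 nm ×3 reads @60 s; Δ(read3−read1); normalized to DMSO and NSC13755 control wells.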
# BLM inh – qHTS Assay for Inhibitors of Bloom's syndrome helicase (BLM). RecQ-like DNA helicase BLM (Homo sapiens), P54132. recombinant BLM DNA unwinding, fluorescence dequenching. Potency, µM (doses to about 56.1 µM), hits mostly inhibitors. 0.2% of 350,000 active. AID 2528, 2010; further: nearly all actives have a fitted effect of over 35% in size
# Target sequence (P54132 whole entry, looked up): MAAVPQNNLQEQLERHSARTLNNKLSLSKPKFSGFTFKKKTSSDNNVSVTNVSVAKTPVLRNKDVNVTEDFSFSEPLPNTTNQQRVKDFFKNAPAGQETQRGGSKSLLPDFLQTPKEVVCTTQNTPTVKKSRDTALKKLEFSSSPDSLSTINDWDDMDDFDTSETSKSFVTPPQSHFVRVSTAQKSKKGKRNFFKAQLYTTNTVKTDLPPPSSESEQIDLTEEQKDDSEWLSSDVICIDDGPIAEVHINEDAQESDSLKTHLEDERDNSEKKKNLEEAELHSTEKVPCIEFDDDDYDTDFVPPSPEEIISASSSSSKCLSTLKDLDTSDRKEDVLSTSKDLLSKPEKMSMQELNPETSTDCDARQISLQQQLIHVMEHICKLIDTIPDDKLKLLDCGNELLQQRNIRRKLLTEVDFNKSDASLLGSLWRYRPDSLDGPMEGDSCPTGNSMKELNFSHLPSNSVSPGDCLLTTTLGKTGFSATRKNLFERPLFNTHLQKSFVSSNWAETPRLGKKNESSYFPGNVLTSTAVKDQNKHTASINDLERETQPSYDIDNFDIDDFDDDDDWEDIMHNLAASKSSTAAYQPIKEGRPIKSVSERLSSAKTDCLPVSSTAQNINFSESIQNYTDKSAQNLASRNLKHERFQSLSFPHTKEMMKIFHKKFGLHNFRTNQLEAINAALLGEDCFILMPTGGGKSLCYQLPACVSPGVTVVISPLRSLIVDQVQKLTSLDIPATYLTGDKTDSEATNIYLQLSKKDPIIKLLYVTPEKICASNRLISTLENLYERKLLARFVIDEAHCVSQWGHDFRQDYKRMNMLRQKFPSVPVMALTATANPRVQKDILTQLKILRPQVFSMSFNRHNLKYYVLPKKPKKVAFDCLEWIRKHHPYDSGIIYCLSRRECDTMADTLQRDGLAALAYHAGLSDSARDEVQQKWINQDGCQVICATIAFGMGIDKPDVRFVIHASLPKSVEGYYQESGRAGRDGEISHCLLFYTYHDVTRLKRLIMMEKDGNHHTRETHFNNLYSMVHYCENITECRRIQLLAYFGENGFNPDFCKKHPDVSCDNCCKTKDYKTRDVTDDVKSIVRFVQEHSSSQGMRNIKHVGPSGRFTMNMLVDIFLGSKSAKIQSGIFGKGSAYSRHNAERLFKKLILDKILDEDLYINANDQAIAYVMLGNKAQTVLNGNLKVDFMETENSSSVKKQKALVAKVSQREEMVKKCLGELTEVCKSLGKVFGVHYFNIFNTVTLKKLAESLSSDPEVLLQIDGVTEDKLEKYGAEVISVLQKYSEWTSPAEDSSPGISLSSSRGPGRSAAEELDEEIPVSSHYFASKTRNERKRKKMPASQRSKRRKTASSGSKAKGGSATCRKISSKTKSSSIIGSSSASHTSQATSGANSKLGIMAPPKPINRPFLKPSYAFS
# Numbers stand for hits; i = inactive; ? = inconclusive; nt = not tested or not shown; [ ] = dose if it differs, or a comment. Most compounds without a hit are left out; they make up all but 0.87% or so of the library. The call rests on the fitted dose curve; in most records, active means well fitted curve in the direction sought with a large enough effect; inconclusive means small, poorly fitted or top-dose-only effect, or another doubt; inactive means no such curve, though single readings can be large; an effect the other way counts as inactive or inconclusive.
SMILES,FEN1 inh,WRN inhibitor,RECQ1 helicase,APE1 inh,BLM inh
COc1ccc(-c2cn3c(n2)sc2cc(C(=O)NCCCN4CCN(C)CC4)ccc23)cc1,i,nt,nt,nt,i
CC(=O)c1ccc(S(=O)(=O)Nc2cccc(-n3cnnn3)c2)cc1,i,56.2µM,nt,i,i
C=CCN1C(=O)/C(=C/c2ccc(O)cc2)S/C1=N/c1nccs1,i,i,i,i,i
COc1ccc(/C=C2\SC(=S)N(CCC(=O)Nc3ccc(O)cc3)C2=O)cc1,i,i,nt,i,i
Cc1cccn2c(=O)c3cc(C(=O)NC4CCCCC4)c(=N)n(Cc4ccccc4)c3nc12,i,i,nt,9.5µM,i
COc1cc2[nH]c(=S)nc(NC3CCCCCC3)c2cc1OC,45µM,?,i,i,i
Cc1cc(C)nc(SCc2ccc(C(=O)N/N=C3\CCCC(=O)C3)cc2)n1,i,i,22µM,i,i
COc1ccc(/C=C(/C(=O)c2cccs2)N2C=CC=CC2=C(C#N)C#N)cc1,i,i,i,i,i
c1coc(-c2nc3cc4ccccc4cc3nc2-c2ccco2)c1,5.6µM,nt,nt,nt,nt
C#CCOCCOCCOCCNc1nc(N2CCN(C(=O)CCCCCCCCCCNC(=O)[C@H](CCCCN)n3cc(CCO)nn3)CC2)nc(N2CCN(C(=O)CCCCCCCCCCNC(=O)[C@H](CCCCN)n3cc(CCO)nn3)CC2)n1,79µM,i,nt,i,nt
COc1cc([N+](=O)[O-])cc(/C=N/NC(=O)Cn2cncn2)c1O,i,i,i,i,i
COc1cc(/C=C2\SC(=S)N(NS(=O)(=O)c3ccccc3)C2=O)ccc1O,i,50µM,28µM,i,i
COc1ccc(NC(=O)CN(C)C(=O)c2cc3c(s2)CCC3)cc1,25.1µM,39.8µM,nt,1.89µM,nt
c1ccc2nc(-c3cc4ccccc4s3)ccc2c1,i,nt,nt,nt,nt
COc1ccc(CNC(=O)c2cc3c(-c4ccc(Cl)cc4)nn(C)c3s2)cc1,i,nt,nt,nt,i
CN(c1ncnc2onc(-c3cccc(Cl)c3)c12)C1CCCCC1,i,nt,nt,nt,i
Nc1cccc2[nH]c(C(F)(F)F)nc12,56µM,i,i,?,i
COc1cc2c(NC3CCN(C)CC3)nc(N3CCCN(C)CC3)nc2cc1OCCCCN,10µM,nt,nt,nt,nt
Cc1cccc(-c2ccc3ncnc(NCc4cccc(F)c4)c3c2)c1,nt,nt,nt,i,nt
COc1ccccc1S(=O)(=O)Cc1ccc(C(=O)NCc2ccc(Cl)cc2)o1,i,nt,nt,nt,i
CCN(CC)CCCOc1cc2nc(N3CCCN(C)CC3)nc(NC3CCN(C)CC3)c2cc1OC,25.1µM,nt,nt,nt,nt
COc1ccccc1/C=N/N1C(=O)c2cccc3cccc(c23)C1=O,i,i,i,i,i
COc1cc(OC)c(/C=C/c2ccc3ccccc3[n+]2C)c(OC)c1,25µM,nt,nt,nt,nt
CCO/C(=C/c1sc2ccc(OC)cc2[n+]1CCCS(=O)(=O)[O-])CC,i,i,i,i,i
CCCCNC(=O)C(CC)Sc1nc2ccccc2c(=O)n1Cc1ccco1 (centres undefined),i,nt,nt,nt,i
SMILES,FEN1 inh,WRN inhibitor,RECQ1 helicase,APE1 inh,BLM inh
Oc1ccc(Cl)cc1N=Nc1ccccc1,i,i,nt,i,i
COc1ccc(Cl)cc1Nc1nnc(-c2ccncc2)s1,i,i,nt,8.4µM,i
CCN(Cc1nc(-c2ccc(OC)c(OC)c2)no1)S(=O)(=O)c1ccc(OC)cc1,i,nt,nt,nt,i
CCC1CN(C(=O)N2CCC(C(=O)NCCc3ccccc3Cl)CC2)c2cc(C)ccc2O1 (centres undefined),i,nt,nt,nt,i
[N-]=C=C1C(=S)NC(=O)[C@H]([n+]2ccccc2)[C@H]1c1ccc(Cl)cc1,i,i,32µM,?,i
O=C(NCc1ccco1)c1cccn2c(=O)c3cc4ccccc4cc3nc12,nt,nt,?,?,20µM
CCCC[n+]1c2ccccc2cc2ccccc21,79µM,i[11.6 µM],nt,i,i
C/C(=N\NC(=O)c1cc(O)ccc1O)c1cccc(NC(=O)c2ccc(Cl)cc2)c1,?,40µM,nt,i,i
